In the library only some 2.7% were active in any assay of this set; here they are far more common.
gsp agonist – activates gsp, the McCune-Albright syndrome mutation; gsp mutant cells, cAMP HTRF, 30 min; Potency, µM (top dose mostly 76.9 µM), without a hit: at the highest dose activation (cAMP increase), usual class: activators; 0.13% of 340,000 active; AID 624287; active = well fitted activation curve with a large enough effect; inconclusive = small, poorly fitted or top-dose-only effect, or another doubt; inactive = no such curve, though single readings can be large or run the other way; cell line not stated here;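 also: phosphodiesterase inhibitor Ro 20-1724 added with compounds to block cAMP breakdown; potency is read from the fitted curve at half-maximal effect; nearly all actives have a fitted effect of over 60% in size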
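Cells stably selected in G418 were plated at 2000/well, grown 16-24 hr, then given compounds in DMSO with the PDE inhibitor […] (300 uM solution added) for 30 min at 37C; cAMP was read by HTRF.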
ClpP mod – qHTS Assay for Activators of ClpP. purified B. subtilis ClpP, FRET peptide cleavage, 20 min. Potency, µM (titrated, usually from 57.5 µM), for the others: top-dose activity change, negative = active. 1.9% of 340,000 active; active = well fitted falling curve with a large enough effect; inconclusive = small, poorly fitted or top-dose-only effect; inactive = no such curve, though single readings can be large or run the other way; also: potency is read from the fitted curve at half-maximal effect; the source files actives as falling curves though it sought activators and does not explain the sign; nearly all actives have a fitted effect of over 65% in size
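Purified B. subtilis ClpP, 10 microg/mL final in Tris/HCl pH8 with KCl, BSA, glycerol and Tween-20, cleaved an Abz/nitrotyrosine-quenched decapeptide. Fluorescence (ex 320, em 430) was read at 0 and 20 min at room temperature. Delta was normalized to 5.8 microM ADEP and DMSO/no-enzyme controls.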
Akt phos inh – blocks phosphorylation of Akt. Neuro2A IGF-stimulated pAkt S473 HTRF, 20 min; hits give low values. 0.32% of 360,000 active. activity change, % for hits at 50 µM; in the data active = activity change below about -80%; inconclusive = mostly about -51% to -80%; also: % is scaled to controls: 0 for no effect and ±100 for the full control effect
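Single-point screen (50 µM final compound) in Neuro2A cells stimulated 20 min with 6 nM IGF at 37 deg C. After lysis, Ser473-phosphorylated Akt read by HTRF (ex 330 nm, em 615/665 nm) as the 665/615 ratio.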
RXFP1 antagonist – antagonists of human relaxin receptor RXFP1; Q9HBX9; HEK293-RXFP1, relaxin-stimulated cAMP HTRF, 30 min; hits give low values; activity change, negative = inhibition, % at 57.5 µM; 0.59% of 350,000 active; AID 1259400;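 active = activity change of -60% or lower, but not beyond a set lower limit; inconclusive = change between -60% and -40%, or beyond the set limit; inactive = change above -40%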; also: % is scaled to controls: 0 for no effect and ±100 for the full control effect
Target sequence (Q9HBX9 whole entry, looked up): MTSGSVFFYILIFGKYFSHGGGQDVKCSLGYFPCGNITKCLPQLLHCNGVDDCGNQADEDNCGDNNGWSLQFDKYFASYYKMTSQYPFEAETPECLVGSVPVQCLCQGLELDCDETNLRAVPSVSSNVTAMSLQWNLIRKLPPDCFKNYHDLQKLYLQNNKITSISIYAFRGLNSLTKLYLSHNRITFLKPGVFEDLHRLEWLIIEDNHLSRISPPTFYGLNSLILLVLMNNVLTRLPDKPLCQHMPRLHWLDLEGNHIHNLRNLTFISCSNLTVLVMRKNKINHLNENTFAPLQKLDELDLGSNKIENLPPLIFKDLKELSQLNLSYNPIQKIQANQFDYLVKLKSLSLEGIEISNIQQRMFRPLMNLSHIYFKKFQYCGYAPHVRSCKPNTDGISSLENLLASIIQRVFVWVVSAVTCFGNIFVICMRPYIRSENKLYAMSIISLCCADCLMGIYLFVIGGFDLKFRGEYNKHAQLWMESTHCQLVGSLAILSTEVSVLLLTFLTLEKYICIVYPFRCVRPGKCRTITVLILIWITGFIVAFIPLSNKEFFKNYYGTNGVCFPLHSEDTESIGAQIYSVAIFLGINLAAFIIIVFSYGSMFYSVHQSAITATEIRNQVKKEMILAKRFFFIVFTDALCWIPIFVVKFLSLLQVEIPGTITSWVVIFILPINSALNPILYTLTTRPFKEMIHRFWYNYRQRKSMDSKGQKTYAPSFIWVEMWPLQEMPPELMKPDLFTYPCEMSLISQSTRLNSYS
RXFP1 ag – agonists of human relaxin receptor RXFP1; Q9HBX9; HEK293T-RXFP1 cAMP TR-FRET, 30 min; response scale: percent of porcine relaxin response, buffer zero; Potency, µM (top dose mostly 57.5 µM), for the others: top-dose activation, actives largely listed as activators; 0.3% of 370,000 active; AID 2676; active = well fitted activation curve with a large enough effect; inconclusive = small, poorly fitted or top-dose-only effect; also: potency is read from the fitted curve at half-maximal effect; % is scaled to controls: 0 for no effect and ±100 for the full control effect; nearly all actives have a fitted effect of over 60% in size
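cAMP rise read by TR-FRET after 30 min, 37C compound exposure (up to 58 uM) in RXFP1-transfected HEK293 cells with Ro 20174 present. EC50 from Hill-equation fits, with 29 nM porcine relaxin as 100% and buffer as basal.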
gsp antagonist – antagonists of gsp mutant (McCune-Albright syndrome); AID 624288; Potency, µM (highest dose often 76.9 µM), for inactives: at the top dose activity change, negative = inhibition, usual class: inhibitors; gsp-mutant cells, cAMP HTRF, 30 min; 0.4% of 340,000 active; calls by dose curve; cell line not stated here;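 also: intracellular cAMP measured with PDE inhibitor Ro 20-1724 present during compound exposure; potency is read from the fitted curve at half-maximal effect; % is scaled to controls: 0 for no effect and ±100 for the full control effect; nearly all actives have a fitted effect of over 65% in size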
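Cells in G418 medium, seeded 16-24 h, 37C; buffer exchange to DPBS + 1 mM CaCl2, 0.5 mM MgCl2, 0.05% BSA; cpds in DMSO + […] (300 uM stock), 30 min 37C; HTRF cAMP detection.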
Active calls of the source: *; i = inactive; ? = inconclusive; / = no result given; [ ] = another dose, or the depositor's remark.

SMILES	gsp agonist	ClpP mod	Akt phos inh	RXFP1 antagonist	RXFP1 ag	gsp antagonist
CCCCNC(=O)c1cc2c(=O)n3cccc(C)c3nc2n(CCN2CCOCC2)c1=N	14.9%	12.6µM*	i	/	11.1%	2.3%
CCOc1ccc(NC(=O)CN2CCCC2c2cccs2)cc1S(=O)(=O)N1CCCC1 (configuration not stated)	?	0.7%	i	-6.4	0.3%	?
Cc1[nH]c2ccccc2c1Cc1n[nH]c(=S)o1	4.0%	-6.8%	i	/	1.9%	-9.9%
COc1ccc(OC)c(S(=O)(=O)N2CCC(C(=O)Nc3ccc(C)c(C)c3)CC2)c1	8.9%	-0.9%	i	-0.7	-0.1%	28.2µM*
CCOC(=O)C1(C)CCCN(C(=O)c2snnc2C)C1 (configuration not stated)	/	1.3%	i	/	/	/
CSc1ccc(/C=C(\C(=O)O)c2ccc(S(=O)(=O)N3CCCC3)s2)cc1	-17.6%	-12.2%	i	-9.2	-0.4%	-7.8%
Nc1c(S(=O)(=O)c2cccs2)c2nc3ccccc3nc2n1Cc1ccc2c(c1)OCO2	-44.4%	14.1µM*	i	16.8	2.0%	-0.9%
O=C(Cc1ccccc1)Nc1sc2c(c1C(=O)Nc1ccccc1Cl)CCC2	/	-5.4%	/	-1.2	2.7%	/
COc1ccccc1/C=C1\SC(=S)N(Nc2nc(C)cc(C)n2)C1=O	-19.5%	1.9%	i	8.9	0.5%	5.5%
O=C(OCC#CCSc1nnc(-c2ccccc2)o1)c1cccs1	?	-1.6%	i	-2.0	2.5%	-15.3%
COc1ccccc1NC(=O)CSc1nc(=O)n2cc(C)ccc2n1	17.8µM*	-3.4%	i	3.0	22.6%	15.4%
Cc1ccc(C2C3=C(CC(C)(C)CC3=O)Nc3n[nH]c(C)c32)cc1 (configuration not stated)	-35.2%	25.1µM*	i	12.0	0.2%	-2.3%
CC(C)(C)OC(=O)N1CCC(C(=O)Nc2cccc(C(=O)N3CCCC3)c2)CC1	/	0.4%	i	/	/	-4.5%
Cc1ccccc1C(=O)N1CCC(C(=O)Nc2nc3ccc(F)cc3s2)CC1	-1.0%	1.9%	i	-23.6	2.0%	39.8µM*
Cc1cccn2c(=O)c3cc(C(=O)NC(C)(C)C)n(C)c3nc12	/	4.9%	/	-3.8	3.2%	/
C=C1C(=C/C=C2\CCC[C@]3(C)[C@@H]([C@H](C)/C=C/[C@@H](O)C4CC4)CC[C@@H]23)C[C@@H](O)C[C@@H]1O	/	/	/	-72.3*	/	/
O=C(NCCc1ccc(Cl)cc1)c1c2c(nc3ccccc13)C(=O)N(C1CCCCC1)C2	/	-13.1%	/	-39.9	1.8%	/
CCOC(=O)CCS(=O)(=O)c1nc(-c2ccccc2)cc(C(F)(F)F)n1	0.6%	-2.5%	i	/	0.8%	29.4%
CCP(=O)(c1ccccc1)C(C)(C)O (configuration not stated)	-54.9%	15.8µM*	i	-9.7	1.7%	1.5%
O=C(CCc1nc(-c2ccccc2)c(-c2ccccc2)o1)OCc1ccc(Br)cc1	12.7%	28.2µM*	i	5.9	1.0%	-10.0%
COC(=O)c1ccc(COc2ccc3c(C)c(C)c(=O)oc3c2)o1	0.9%	2.82µM*	/	6.8	3.9%	14.6%
Cc1ccc(S(=O)(=O)N2CCCCC2)cc1C(=O)OC(C)C(=O)NC1CCCCC1C (configuration not stated)	9.5%	17.6%	i	-5.5	0.9%	-4.1%
COc1ccc(C2C(C(=O)c3cccs3)=C(O)C(=O)N2c2nnc(C)s2)cc1OC (configuration not stated)	3.6%	-1.7%	i	28.5	4.8%	-4.3%
CCOC(=O)C1CCN(CC(=O)Nc2c(C(=O)OC)[nH]c3ccc(Cl)cc23)CC1	11.7%	28.2µM*	i	-0.5	2.0%	?
Cc1ccc(Cn2cccc(NC(=O)NCc3ccccc3)c2=O)cc1	-18.8%	31.6µM*	i	-21.5	2.3%	4.2%
COc1ccc(NC(=O)C2(S(=O)(=O)c3ccc(C)cc3)CC2)cc1	-24.2%	/	i	13.2	-0.1%	0.1%
CCOc1ccccc1N1C(=O)c2ccccc2N/C1=C\N1CCN(C(=O)c2ccco2)CC1	/	2.5%	/	/	/	/
COC(=O)c1ccc(NC(=O)c2ccc3c(c2)C(=O)N(C)C3=O)cc1	-4.2%[15.4 µM]	11.2µM*	i	-6.0	1.1%	10.5%
CCN1CCN(C(=O)c2ccc(-c3nc4ccccc4s3)s2)CC1	6.7%	3.9%	i	5.4	2.5%	7.3%
CCn1c(Cl)c(C=O)s/c1=N\S(=O)(=O)c1ccccc1	?	-6.6%	i	-86.5*	4.3%	-26.1%
